Among the data in PubChem BioAssay (NCI) are growth inhibition values, retold here.

The nature of this assay: NCI Yeast Anticancer Drug Screen. Data for the rad50EPP+ strain (AID 151).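 Also: 0% = growth of vehicle-treated control cultures.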 The conditions noted are these: S. cerevisiae rad50 mutant strain, hits give high values. On the procedure: Growth inhibition of yeast strains with defined genetic alterations is measured as a screen for potential anti-cancer activity. Selected strains with alterations in DNA damage repair or cell cycle control were exposed to compounds and growth inhibition was measured relative to vehicle treated controls. The strain used in this assay is rad50EPP+

The panel holds about 79,000 compounds, 15% with a hit somewhere; the sample as a whole holds those more often. Values without a mark were called inactive. Active and inactive are the calls of the source. Rule as the data show it: active = growth inhibition above about 70%; inactive = the rest.

Regarding `CN=C(N)N/N=C(\C)c1ccc2oc3ccc(/C(C)=N/NC(N)=NC)cc3c2c1`, the growth inhibition was -17% (at 1.2 µM); 23% (at 3.7 µM); 70% (active) (at 11.0 µM); 96% (active) (at 33.0 µM); 98% (active) (at 100.0 µM).

`COc1cc(CNc2ccc(C(C)C)cc2)cc(OC)c1OC`: the growth inhibition runs as follows: (at 1.2 µM) -4%; (at 3.7 µM) -6%; (at 11.0 µM) 5%; (at 33.0 µM) 26%; (at 100.0 µM) 28%.

Turning to `S=P(N1CC1)(N1CC1)N1CC1`, the growth inhibition reads like this: (at 1.2 µM) -4%; (at 3.7 µM) -5%; (at 11.0 µM) -4%; (at 33.0 µM) 7%; (at 100.0 µM) 34%.

As for `CCOc1ccc(C(=O)CCC(=O)O)c(C)c1`, the growth inhibition is, setting by setting: (at 1.2 µM) -2%; (at 3.7 µM) -2%; (at 11.0 µM) 0%; (at 33.0 µM) -3%; (at 100.0 µM) 3%.

As to `COc1ccc2oc(-c3ccc(Cl)cc3)c(N3CCN(C)CC3)c2c1`, the growth inhibition reads like this: (at 1.2 µM) -1%; (at 3.7 µM) -4%; (at 11.0 µM) 28%; (at 33.0 µM) 99% (active); (at 100.0 µM) 99% (active).

Take `C=C(CCCO)[C@@H]1CC[C@@](C)(O)[C@H]1C`: the growth inhibition was -38% (at 1.2 µM); -32% (at 3.7 µM); -54% (at 11.0 µM); -38% (at 33.0 µM); -48% (at 100.0 µM).

As for `CN(NC(=O)/C(=C/c1ccc(O)cc1)NC(=O)c1ccccc1)c1ccnc2cc(Cl)ccc12`, the growth inhibition is -2% (at 1.2 µM); 3% (at 3.7 µM); 14% (at 11.0 µM); 34% (at 33.0 µM); 42% (at 100.0 µM).

As to `Oc1ccc(Br)cc1C=NC1CCCCC1`, the growth inhibition is 3% (at 1.2 µM); 12% (at 3.7 µM); 35% (at 11.0 µM); 74% (active) (at 33.0 µM); 93% (active) (at 100.0 µM).
